Reference: the supplement of paper PMC10338343
± gives the standard deviation.

Assays:
[1] = tested on: MILI (PIWIL2) piRISC loaded with L1MC piRNA (26 nt); test: pre-steady-state target cleavage rate (min^-1); guide: L1MC piRNA 5'p-UAACUAAAUACUAUGCAAGCUGUAGG; higher = faster piRNA-guided slicing of the target; details: auxiliary factor: 500 nM mouse GTSF1
Outline: (§1)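 The pre-steady-state cleavage rate was obtained by Cleave-'n-Seq with a burst-and-steady-state fit. A transcribed, DNA-blocked target RNA library (0.1 nM) was mixed with 1 nM active affinity-purified piRISC carrying one synthetic guide, with or without 500 nM GTSF1 partner protein, in HEPES–potassium acetate buffer at 33 °C for 0–8 or 0–960 min. Uncleaved targets were sequenced and normalised to depth and to weakly complementary targets, with three trials pooled and k3 capped at 0.0001 min^-1.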

[2] = tested on: EfPiwi piRISC loaded with L1MC piRNA (26 nt); test: pre-steady-state target cleavage rate (min^-1); auxiliary factor: 500 nM Ephydatia muelleri Gtsf1; guide: L1MC piRNA 5'p-UAACUAAAUACUAUGCAAGCUGUAGG; MIWI and MILI are mouse PIWI proteins and EfPiwi is from a freshwater sponge; tags in brackets are library labels; higher = faster piRNA-guided slicing of the target
Outline: as §1

Row | Sequence | pre-steady-state target cleavage rate [1] | pre-steady-state target cleavage rate [2]
1 | UCCUGGAACAGCUAGCAUAGUAUUUUGUUA | 0.154 ± 0.029 | 0.00465 ± 0.003
2 | UCCUGGAACACCAUGCAUAGUAUUUAGUUA | 0.163 ± 0.018 | 0.00616 ± 0.0041
3 | UCCUCCUACAGCUUGCAUAGUAUUUAGCUUA | 0.253 ± 0.075 | 0.00683 ± 0.0027
4 | UCCUGGAUGAGCUUGCAUAGUAUAAAGUUA | 0.255 ± 0.047 | 0.00848 ± 0.0042
5 | UCCUGGAACAGCUUGCAUAGUAUUUAGAUA | 0.137 ± 0.025 | 0.00437 ± 0.0016
6 | UCCUCCUACAGCUUGCAAAGAAUUUAGUUA | 0.0165 ± 0.0051 | 0.0033 ± 0.0027
7 | UCCUGCUACAGCUUGCUUAGUAUUAAGUUA | 0.179 ± 0.026 | 0.00988 ± 0.0037
8 | UCCUGCUACAGCUUGCAUAGUAUUUAGUGUA | 0.244 ± 0.048 | 0.00597 ± 0.0021
9 | UCCUGGAACAGCUUGCAUUGUAUUUAGAAA | 0.115 ± 0.028 | 0.00376 ± 0.0021
10 | UCCUGCUACAGCUUGCAUAAGUAUUUAGUUA | 0.0171 ± 0.0064 | 0.00273 ± 0.0019
11 | UCCUCCUACAGCUUGCUUAGUAUUUAGAAA | 0.091 ± 0.018 | 0.00569 ± 0.0027
12 | UCCUGGAUCAGCUUGCAUAGUAUAAAGUAA | 0.11 ± 0.024 | 0.00455 ± 0.0038
13 | UCCUGGAUCAGCUUGCAUAGUAUUUAUUA | 0.044 ± 0.011 | 0.0033 ± 0.0024
14 | UCCUGGUACAGCUUGCAUUGUAUUUAGAUA | 0.0565 ± 0.016 | 0.00292 ± 0.0018
15 | UCCUCCUACAGCUUGCAUAGUAAAAACAAA | 0.0836 ± 0.022 | 0.00389 ± 0.0036
16 | UCCUGGAUCAGCUUGCAUAGUAUUAAGAUA | 0.0716 ± 0.025 | 0.006 ± 0.0032
17 | UCCUGGAUGUGGAUGCAUAGUAUUUAGAAA | 0.013 ± 0.0055 | 0.00388 ± 0.0027
18 | UCCUCCUACACCUUGCAUAGUAUUAAGUUA | 0.178 ± 0.036 | 0.00451 ± 0.0025
19 | UCCUGGAUCAGCUUGCAUAGUAUUUAGUCUA | 0.0918 ± 0.025 | 0.00289 ± 0.0027
20 | UCCUCCUACAGCUUGCAUAGAAUUUAGAUA | 0.0558 ± 0.014 | 0.00317 ± 0.0015
